Legend:
Assay in all cases: PBM binding z-score (relative to random genomic background probes); higher = stronger binding; sequences stand for … in GC…GCGATTGACAGCGTAGAATGAAGG
[1] = tested on: FXR:RXRa (NR concentration 270 nM, RXRa partner concentration 90 nM)
Summary of the method: (§1)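 Custom Agilent 4×180K protein-binding microarrays carried double-stranded probes. Their 34-nt variable regions held direct-repeat seeds, single-nucleotide variants, half-site ablations and random human genomic background sequences. Arrays were incubated 1 h with ligand-free nuclear receptor dimers in PBS pH 7.4, 2% milk, 0.02% Triton X-100, 1 mM DTT, 0.2 mg/mL BSA and 0.4 mg/ml salmon testes DNA. Antibodies against each partner (one per run) detected binding, and scanned fluorescence was regression-normalized. Binding z-scores use random background probes as reference.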

[2] = tested on: LXRa:RXRa (NR concentration 270 nM, RXRa partner concentration 90 nM)
Summary of the method: as §1

[3] = tested on: LXRa homodimer (NR concentration 270 nM)
Summary of the method: as §1

[4] = tested on: LXRb:RXRa (NR concentration 270 nM, RXRa partner concentration 90 nM)
Summary of the method: as §1

[5] = tested on: LXRb homodimer (NR concentration 270 nM)
Summary of the method: as §1

[6] = tested on: PPARa:RXRa (NR concentration 270 nM, RXRa partner concentration 90 nM)
Summary of the method: as §1

[7] = tested on: PPARg:RXRa (NR concentration 180 nM, RXRa partner concentration 90 nM)
Summary of the method: as §1

[8] = tested on: PPARg:RXRa 270nM:90nM, anti-RXR (NR concentration 270 nM, RXRa partner concentration 90 nM)
Summary of the method: as §1

[9] = tested on: PPARg:RXRa 30nM:10nM, anti-RXR (NR concentration 30 nM, RXRa partner concentration 10 nM)
Summary of the method: as §1

[10] = tested on: PPARg:RXRa 90nM:30nM, anti-RXR (NR concentration 90 nM, RXRa partner concentration 30 nM)
Summary of the method: as §1

[11] = tested on: PPARg:RXRa DBDmut IVT, anti-RXR (DBD mutation: RXRa K156A/R161A, NR concentration 270 nM, RXRa partner concentration 90 nM)
Summary of the method: as §1

[12] = tested on: PPARg:RXRa IVT, anti-PPARg (NR concentration 270 nM, RXRa partner concentration 90 nM)
Summary of the method: as §1

[13] = tested on: PPARg DBDmut:RXRa IVT, anti-PPARg (DBD mutation: PPARg1 K132A/R137A, NR concentration 270 nM, RXRa partner concentration 90 nM)
Summary of the method: as §1

[14] = tested on: PPARg DBDmut IVT, anti-PPARg (DBD mutation: PPARg1 K132A/R137A, NR concentration 270 nM)
Summary of the method: as §1

[15] = tested on: PPARg homodimer (NR concentration 180 nM)
Summary of the method: as §1

[16] = tested on: PXR:RXRa (NR concentration 270 nM, RXRa partner concentration 90 nM)
Summary of the method: as §1

[17] = tested on: PXR homodimer (NR concentration 270 nM)
Summary of the method: as §1

[18] = tested on: RARa:RXR (NR concentration 270 nM, RXRa partner concentration 90 nM)
Summary of the method: as §1

[19] = tested on: RARa homodimer (NR concentration 270 nM)
Summary of the method: as §1

[20] = tested on: RARb:RXRa (NR concentration 270 nM, RXRa partner concentration 90 nM)
Summary of the method: as §1

Row | Sequence | PBM binding z-score [1] | PBM binding z-score [2] | PBM binding z-score [3] | PBM binding z-score [4] | PBM binding z-score [5] | PBM binding z-score [6] | PBM binding z-score [7] | PBM binding z-score [8] | PBM binding z-score [9] | PBM binding z-score [10] | PBM binding z-score [11] | PBM binding z-score [12] | PBM binding z-score [13] | PBM binding z-score [14] | PBM binding z-score [15] | PBM binding z-score [16] | PBM binding z-score [17] | PBM binding z-score [18] | PBM binding z-score [19] | PBM binding z-score [20]
1 | TCTTGTAGATCAGCAGGTGAAGAAAGCTGGCCAA | 0.169 | -0.0408 | -0.605 | -0.0895 | -0.698 | 0.51 | -0.409 | 1.19 | 2.2 | 1.8 | 1.32 | 0.857 | 0.193 | -0.252 | -1.42 | -0.182 | -0.577 | 0.0618 | -0.865 | -0.138
2 | CCTACTGGGCCAAGGTCATTTATCAGTCAAAGCA | 3 | 3 | 1.94 | 3.53 | 0.242 | 3.92 | 4.1 | 4.33 | 1.69 | 3.57 | 3.45 | 4.56 | -0.913 | -0.873 | 1.83 | 3.22 | 1.73 | 3.28 | 0.0192 | 3.15
3 | CGTCAAAGTTGAACTAAGGTAACGTAAAGCACGC | 2.71 | 3.29 | 3.88 | 1.57 | 0.134 | 2.26 | 1.45 | 2.65 | 0.653 | 2.03 | 0.422 | 1.2 | 1.41 | 0.838 | 0.99 | 2.35 | 0.717 | 2.08 | 0.0339 | 2.17
4 | ATACGTAGGTTAAGGGTCATTCAGGTTGGTTCGC | 5.1 | 4.98 | 2.92 | 4.46 | 1.03 | 5.41 | 7.56 | 7.6 | 6.33 | 8.26 | 1.41 | 3.8 | 0.783 | 0.775 | 3.98 | 5.7 | 2.65 | 6.55 | 2.24 | 3.7
5 | CCTTACGGGTGAAGGTTATAGCACGGGTGGTACG | 0.149 | 0.504 | -0.127 | 0.0957 | -0.349 | 1.61 | 1.09 | 1.51 | -0.0216 | 0.958 | 0.6 | 1.31 | -0.607 | -1.16 | 0.456 | 0.216 | -0.0716 | 0.732 | 0.409 | 1.31
6 | TGTCAAAGTTCAAAGGTAACTTAAGTATCCACAC | 7.43 | 6.57 | 4.91 | 5.29 | 1.88 | 5.97 | 9.03 | 7.64 | 5.83 | 7.46 | 0.229 | 4.39 | 1.49 | 1.25 | 2.75 | 5.84 | 3.49 | 6.36 | 1.36 | 5.23
7 | ACTTACGGGTCAACGAGGTTATACCACGCGTATA | 6.87 | 5.39 | 1.14 | 4.59 | 0.838 | 5.83 | 5.59 | 5.57 | 1.82 | 4.26 | 3.73 | 3.99 | 1.8 | 1.74 | 2.9 | 5.43 | 4.36 | 5.72 | 1.26 | 4.34

Source: the supplement of paper PMC6555819
